{
  "source": "the supplement of paper PMC6555819",
  "data": [
    {"tested_on": "VDR:RXRa (NR concentration 270 nM, RXRa partner concentration 90 nM)", "test": "PBM binding z-score (relative to random genomic background probes); higher = stronger binding; sequences stand for … in GC…GCGATTGACAGCGTAGAATGAAGG", "experimental": "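Protein-binding microarray (Agilent 4x180K custom design, double-stranded 60-nt probes: 5' GC cap, 34-nt variable region, 24-nt constant primer region; full probe sequence given). Purified or IVT nuclear receptor:RXRα heterodimers (3:1 NR:RXRα, mostly 270:90 nM) or homodimers were incubated for 1 h in PBS with 2% milk and no ligand, then detected with Alexa488 antibodies. Fluorescence from o1-orientation probes (~5 replicates averaged) was converted to z-scores against 500 random hg19 background probes. Variable regions are seed direct-repeat (DR0–DR5) sites, all their single-nucleotide variants and half-site ablations.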", "values": [
      {"sequence": "TTACCAAGGTGAAGGTGGTTGATCCCTCTGTAGA", "PBM binding z-score": 0.0919},
      {"sequence": "TCATATAGGTAATACACGTGAAAGTCGGCATCTA", "PBM binding z-score": 1.01},
      {"sequence": "GATACAGGGTCAAGGCCAGAGCACGCGTATTGAT", "PBM binding z-score": 4.21},
      {"sequence": "ATCTCTAGGTAACCAAGTTCAGTGACTGCCGAAC", "PBM binding z-score": 4.15},
      {"sequence": "GATACAGGGTCAGCTAGATGCCAGAGTATGGAAA", "PBM binding z-score": 2.58},
      {"sequence": "TCGAGTAGTTTACCAATGGGGCATTCAGCTTTCT", "PBM binding z-score": -0.0762},
      {"sequence": "TCGAGTAGGTTACCAATGTGGCATTCAGCTTTCT", "PBM binding z-score": -0.0444},
      {"sequence": "CCTATTAGTTGACCATAAGGGCAACCGTAGCTCG", "PBM binding z-score": 0.674},
      {"sequence": "CGTCAAAGTTCAAGGTAACGAAACAGAAAGCAGC", "PBM binding z-score": 3.7},
      {"sequence": "AGAATGAGGGTAAGATCAGGGAAACAGAATACAT", "PBM binding z-score": -0.0914},
      {"sequence": "CAAACTAGGTCAACAGGTCAAAGTCCGCTTCCCG", "PBM binding z-score": 4.87},
      {"sequence": "TATACATGGTCAAAGGCCAGAGTACGAATGTCGA", "PBM binding z-score": 0.445},
      {"sequence": "CGTCCAAGGTCAATGCTAGGTCAGTGACAGCATT", "PBM binding z-score": 4.87},
      {"sequence": "ACTAGCAGGCCAAGTTTGGGTCACCCAAACAAAG", "PBM binding z-score": 1.13},
      {"sequence": "ATCTCAAGGTAAAGTTCAGTGAAAGATCGATAGA", "PBM binding z-score": 1.8},
      {"sequence": "CCTACTGGGCCACGAAATGTCATTGATTCAGTGA", "PBM binding z-score": -0.452},
      {"sequence": "CCTATTAGTTGACCATAAGGGCAACCTAAGCTCG", "PBM binding z-score": 0.839},
      {"sequence": "TAGCCTAGGCCATTCAGGGGCCAGTATAGAAAGC", "PBM binding z-score": -0.423},
      {"sequence": "CCTAGTTGGTCAGGAGGTCACACTCCGGATATGA", "PBM binding z-score": 3.82},
      {"sequence": "AATACAGGGTCATCCTAGGCCAGAGTACGCACAG", "PBM binding z-score": 5.38},
      {"sequence": "TCTAGATGGTCACGGAGGTCACACACGACGGGTA", "PBM binding z-score": 6.25},
      {"sequence": "TTAGCAAGGTGAGCTGAGGTCGTTGATCCAACTC", "PBM binding z-score": 4.01},
      {"sequence": "CGTCCAAGGTCAGCGAGGTCAGTGAATGCCGAGT", "PBM binding z-score": 7.6},
      {"sequence": "GATACCGGGTCAAGGCCAGAGTACGCGTATTGAT", "PBM binding z-score": 3.11},
      {"sequence": "ACTAGCAGGCTAAGGGTCACTCAAGATTAGTCCG", "PBM binding z-score": 2.97},
      {"sequence": "TAGAGTAGGTTAGGGGCATTCAGAATGGCGTCGA", "PBM binding z-score": 1.06},
      {"sequence": "CCTTACGGGTCACTGACAGGTTATTGCATTTGGA", "PBM binding z-score": 3.93},
      {"sequence": "CGTCCAAGGCCAAGGTCAGTGAAAGAGACTCGAA", "PBM binding z-score": 1.15},
      {"sequence": "ATACCAAGGCGATCGTGAGGTCGTTGATACTAAC", "PBM binding z-score": 1.51},
      {"sequence": "TCATATAGGTAATACAGGTGAAAGACGGCATCTA", "PBM binding z-score": 1.02},
      {"sequence": "CCAGACCGGTGAAAGGTAACTCAGTCTGGTACGC", "PBM binding z-score": 0.137},
      {"sequence": "CCGAGTAGGTTATGGGGCTTTCAGGCAACGGTGA", "PBM binding z-score": -0.375},
      {"sequence": "ACTTACGGGTCATCGAGGTTATAGCACGCGTATA", "PBM binding z-score": 7.51},
      {"sequence": "GCGACTGGGGCATCAGCAGGTTTCCATAACTTAA", "PBM binding z-score": -0.402},
      {"sequence": "TGAATGAGGTTAAAGATCAGAGAACGTGGCGTCG", "PBM binding z-score": 1.8},
      {"sequence": "AGTAGCAGGCCAAGTTTGGGTCACTCAAACAAAG", "PBM binding z-score": 0.609},
      {"sequence": "GCTAGTTGGTCAGTAAACGGTCACACACCGGTCG", "PBM binding z-score": -0.0437},
      {"sequence": "TTACCAGGGTGAGCTGAGGTCGTTGATCCAACTC", "PBM binding z-score": 4.58},
      {"sequence": "GCGACTGGGGCAAAGCAGGTTAACATAAGGTTGG", "PBM binding z-score": 0.364},
      {"sequence": "ACTATTAGTTGAGACGAGGGCAACCGTTAGGTTG", "PBM binding z-score": 0.546}
    ]}
  ]
}
